Measured values reported in ChEMBL document CHEMBL3988442, “University of Dundee, Small-Polar-MMV Screening Library” (2021).

Target: Sialic acid-binding Ig-like lectin 9 (Homo sapiens) (UniProt Q9Y336)
Assay: Hs-Siglec9 ALPHAscreen SOP 20170721
Design: scale not given: direction of the effect not stated beside the values
Conditions: 10 µM

Sialic acid-binding Ig-like lectin 9 (Homo sapiens), sequence (Q9Y336 whole entry): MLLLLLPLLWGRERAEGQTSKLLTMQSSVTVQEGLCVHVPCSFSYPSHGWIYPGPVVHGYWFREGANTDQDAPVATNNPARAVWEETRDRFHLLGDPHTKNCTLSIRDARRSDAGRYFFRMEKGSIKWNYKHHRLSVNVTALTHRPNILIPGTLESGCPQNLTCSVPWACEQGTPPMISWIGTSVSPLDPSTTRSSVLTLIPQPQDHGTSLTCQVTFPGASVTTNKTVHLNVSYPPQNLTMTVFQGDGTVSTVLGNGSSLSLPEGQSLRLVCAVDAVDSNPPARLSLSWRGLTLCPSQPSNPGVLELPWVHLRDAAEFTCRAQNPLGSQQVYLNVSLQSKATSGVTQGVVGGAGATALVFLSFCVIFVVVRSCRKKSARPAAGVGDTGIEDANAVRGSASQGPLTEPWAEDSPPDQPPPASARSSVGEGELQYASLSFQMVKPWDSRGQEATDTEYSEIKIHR

| SMILES | Percent Effect [%] |
| --- | --- |
| CCS(=O)(=O)N1C[C@H]2CCC[C@@]2(COc2ccccn2)C1 | 2.8 |
| Cc1ccc(CNCCOc2ccc(S(C)(=O)=O)cc2)cc1 | -1.11 |
| Cn1nnc2cc(C(=O)N3CCCC3Cc3ccccc3)ccc21 (centres undefined) | 2.89 |
| Cn1cnnc1C1CCCN(C(=O)NCCOc2ccccc2)C1 (centres undefined) | -22.3 |
| Cc1ccc(-c2cccc(-c3ccn(CCN4CCCC4)n3)c2)nn1 | 3.72 |
| c1coc(-c2nnc(CN3CCCC(CN4CCCCCC4)C3)o2)c1 (centres undefined) | 1.71 |
| OC(CN1CCN(Cc2ccc(F)cc2)CC1)C1CC1 (centres undefined) | -6.79 |
| CCCNC(=O)c1ccc(NC(=O)c2cccc(OCC)c2)cc1 | -0.164 |
| Cc1cc(CN2CCOC(CN(C)c3cccnn3)C2)no1 (centres undefined) | -5.84 |
| Cc1noc(C)c1CN1CCN(C(=O)Cn2cncn2)CC1 | 5 |
| CC(C)(C)C(=O)N1CCC(c2nc(O)cc(-c3ccccn3)n2)CC1 | -7.12 |
| COc1cc(CNCc2ccc(C(C)O)cc2)cc2c1OCO2 (centres undefined) | 10.4 |
| c1cnc(-c2nc(CNCCn3cccn3)cs2)nc1 | -0.779 |
| O=C(NCCNc1ccccn1)N1CCSCC1 | -0.67 |
| O=C(CS(=O)(=O)c1ccccc1Cl)NC1CCCCNC1=O (centres undefined) | 4.43 |
| N#CC1(C(=O)NCCCNc2ccc(C(F)(F)F)cn2)CCCC1 | 5.29 |
| O=C1CCc2cc(-c3csc(CCN4CCCC4=O)n3)ccc2N1 | 2.39 |
| CCn1c(C(=O)N2CCN(C(=O)COC)CC2)cc2ccccc21 | 23.8 |
| CC(O)CC(C)(C)CNC(=O)NCc1cccc(-n2ccnc2)c1 (centres undefined) | -7.44 |
| CCS(=O)(=O)NCCNC(=O)c1cc(Cl)c2c(c1)OCCCO2 | 31.3 |

| SMILES | Percent Effect [%] |
| --- | --- |
| COc1c(CNCc2ccnc(N3CCCC3)c2)c(C)nn1C | 2.4 |
| C[C@H]1C[C@@H]2CCN(C(=O)c3ccncn3)C[C@H]2O1 | -0.649 |
| CCNC(=O)NC(=O)CSC(C)c1ccccc1F (centres undefined) | 16.2 |
| CN(Cc1ccsc1)C(=O)Nc1ccc(S(C)(=O)=O)nc1 | -5.34 |
| Cc1cc(F)ccc1OC1(C(=O)O)CCN(Cc2ccncc2)CC1 | 19.8 |
| COc1cc(NC(=O)Cn2ccc3sc(C)cc3c2=O)cc(OC)c1 | 5.78 |
| O=C(CCCc1nnc(-c2ccccc2)o1)N1CCN(CCO)CC1 | 8.28 |
| CNc1cc2c(nn1)CCN(C(=O)c1ccoc1)C2 | -6.29 |
| O=C1NC2(CCN(C(=O)c3ccccc3)CC2)CC1c1cccnc1 (centres undefined) | 5.92 |
| CNC(=O)[C@H]1C[C@@H]2CN(S(=O)(=O)c3ccccc3)C[C@@H]2N1C(C)=O | 8.79 |
| CC(=O)NCC(=O)N1Cc2nccn2CC(Cn2cccn2)C1 (centres undefined) | -2.67 |
| CCc1cnc2c(c1NCc1ccncc1)c(=O)n(C)c(=O)n2C | -0.488 |
| CCn1cnnc1C1CCN(C(=O)COCCc2ccccc2)CC1 | -7.71 |
| Cc1nc(C2CCCN(C(=O)CCCn3ccnc3C)C2)no1 (centres undefined) | -4.13 |
| O=C(c1cscn1)N1C[C@H]2CCCC(OCc3cccnc3)[C@H]2C1 (some centres undefined) | 2.64 |
| CSc1cccc(CNC(=O)C2CC(=O)N(CCN(C)C)C2)c1 (centres undefined) | 4.4 |
| COc1ccc(-c2noc(CN3CCOCC3C)n2)cc1OC (centres undefined) | 15.8 |
| OCC1CCCN1c1cc(NCCNc2ccccn2)ncn1 (centres undefined) | -5.01 |
| O=C(Nc1cc(F)ccc1OCC1CCCO1)c1ccccn1 (centres undefined) | 12.2 |
